In PubChem BioAssay (Tox21):
Records with an inconclusive call do not appear. Activity calls are given as the source filed them. Unless noted, calls come from the whole dose curve; as a rule, active = well fitted curve in the direction sought with a large enough effect in the repeat runs; inconclusive = weak or mixed curves; inactive = no such curve, though single readings can be large; an effect the other way counts as inactive or inconclusive.

Experiments:
[1] = A CellTox Green Cytotoxicity Assay to monitor cytotoxicity in HepG2 cells - 32 hour (AID 1224883); note: nearly all actives have a fitted effect of over 50% in size
Outline: (§1)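 Real-time cytotoxicity: fluorescence of a cell-impermeant cyanine dye binding DNA of dead HepG2 cells, measured repeatedly (0–40 h) during compound exposure at 37 C. Cells seeded 600/well with reagent, dosed after 5 h.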

[2] = A CellTox Green Cytotoxicity Assay to monitor cytotoxicity in HEK293 cells - 8 hour (AID 1224884); note: nearly all actives have a fitted effect of over 35% in size
Outline: (§2)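 Fluorescence from a DNA-binding dye excluded by viable cells was measured repeatedly in the same HEK293 wells (600 cells/well) during continuous compound exposure at 37 C. Each assay gives one read point: 0, 8, 16, 24, 32 or 40 h.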

[3] = qHTS RealTime-Glo MT Cell Viability Assay in HepG2 cells - 16 hour (AID 1224885); note: nearly all actives have a fitted effect of over 50% in size
Outline: (§3)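 HepG2 cells were seeded at 600 cells/well together with NanoLuc luciferase and a cell-permeant prosubstrate, preincubated 5 h at 37 C/5% CO2, then pin-dosed with compounds in DMSO. Nonlytic luminescence from viable cells was read at each time point.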

[4] = qHTS RealTime-Glo MT Cell Viability Assay in HEK293 cells - 8 hour (AID 1224887); note: top concentration of the series differs between compounds; nearly all actives have a fitted effect of over 50% in size
Outline: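 Luminescence, which tracks viable cell number through reduction of the prosubstrate to a NanoLuc substrate, was read over continuous 37 C culture. Cells (600/well) were premixed with reagent and rested 5 h before 23 nL of compound in DMSO was pinned.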

[5] = A CellTox Green Cytotoxicity Assay to monitor cytotoxicity in HEK293 cells - 16 hour (AID 1224888); note: nearly all actives have a fitted effect of over 35% in size
Outline: as §2

[6] = qHTS RealTime-Glo MT Cell Viability Assay in HepG2 cells - 0 hour (AID 1224889); note: nearly all actives have a fitted effect of over 50% in size
Outline: as §3

[7] = A CellTox Green Cytotoxicity Assay to monitor cytotoxicity in HepG2 cells - 8 hour (AID 1224890); note: nearly all actives have a fitted effect of over 45% in size
Outline: as §1

[8] = qHTS assay to identify small molecule antagonists of the estrogen receptor alpha (ER-alpha) signaling pathway using the BG1 cell line in the presence of 0.1 nM 17-beta-estradiol - cell viability counter screen (AID 1259241); note: nearly all actives have a fitted effect of over 40% in size
Outline: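 VM7Luc4E2 cells (endogenous ER-alpha, 4×ERE-luciferase), hormone-starved 5 days in charcoal-stripped FBS, were treated with compounds plus 0.1 nM 17beta-estradiol for 22 hr at 37C; viability read in same wells as CellTiter-Fluor live-cell protease fluorescence.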

[9] = qHTS assay to identify small molecule antagonists of the androgen receptor (AR) signaling pathway using the MDA cell line in the presence of 0.5 nM R1881 - cell viability counter screen (AID 1259242); note: nearly all actives have a fitted effect of over 45% in size
Outline: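 Live-cell protease activity was measured by CellTiter-Fluor fluorescence after 30 min. Before that, MDA-kb2 MMTV-luciferase cells had 16 hr at 37C without CO2, exposed to test compounds and 0.5 nM R1881 final.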

[10] = target: Androgen receptor (Homo sapiens) (UniProt P10275); test: qHTS assay to identify small molecule antagonists of the androgen receptor (AR) signaling pathway using the MDA cell line in the presence of 0.5 nM R1881 (AID 1259243); note: nearly all actives have a fitted effect of over 50% in size
Outline: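 Luminescent reporter readout (ONE-Glo, 30 min, room temperature) after 16 hr co-treatment of MDA-kb2 cells with test compounds and 0.5 nM R1881 final, at 37C without CO2. The MMTV-driven luciferase responds to both AR and GR.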

[11] = target: Estrogen receptor (Homo sapiens) (UniProt P03372); test: qHTS assay to identify small molecule antagonists of the estrogen receptor alpha (ER-alpha) signaling pathway using the BG1 cell line in the presence of 0.1 nM 17-beta-estradiol (AID 1259244); note: nearly all actives have a fitted effect of over 50% in size
Outline: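 Luciferase luminescence (ONE-Glo, 30 min at room temperature) was read after 22 hr at 37C exposure to compounds plus 17beta-estradiol at 0.1 nM final. Cells were VM7Luc4E2 with endogenous ER-alpha and an ERE-driven luciferase, pre-cultured 5 days in hormone-depleted medium.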

[12] = qHTS assay to identify small molecule HDAC inhibitors (AID 1259364); note: top concentration of the series differs between compounds; nearly all actives have a fitted effect of over 45% in size
Outline: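 Luminescence read after 30 min room-temperature HDAC-Glo incubation measures cellular class I/II HDAC activity. Compounds were applied for 2 hr at 37 C to HCT-116 wild-type cells seeded the day before.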

[13] = qHTS assay to identify small molecule agonists of the sonic hedgehog signaling (Shh) pathway - cell viability counter screen (AID 1259366); note: nearly all actives have a fitted effect of over 50% in size
Outline: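 NIH/3T3-derived 3T3 Gli1-Luc cells (stable Gli1-responsive firefly luciferase reporter) were seeded, rested 4 hr at 37 C/5% CO2, then exposed to compounds in DMSO for 24 hr; viability was read by CellTiter-Fluor fluorescence in the same wells.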

[14] = qHTS assay to identify small molecule antagonists of the sonic hedgehog signaling (Shh) pathway - cell viability counter screen (AID 1259367); note: nearly all actives have a fitted effect of over 55% in size
Outline: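 Conditioned medium drove Shh signaling in 3T3 Gli1-Luc cells exposed to compounds at 37C and 5% CO2. Viability was determined from CellTiter-Fluor fluorescence, with reagent incubated 1 hr after 23 hr of treatment.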

[15] = qHTS assay to identify small molecule agonists of the sonic hedgehog signaling (Shh) pathway (AID 1259368; calls by dose curve; note: series mostly up to about 92 µM; nearly all actives have a fitted effect of over 15% in size)
Outline: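 Luminescence was read after 30 min at room temperature with luciferase reagent. Before that, 3T3Gli1-Luc cells (NIH/3T3 clone, stable Gli1-Luc reporter; 2,000/well) were exposed to compounds for 24 hr at 37C, 5% CO2, compounds being added 4 hr post-plating.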

[16] = qHTS RealTime-Glo MT Cell Viability Assay in HEK293 cells - 24 hour (AID 1224886)
Outline: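 HEK293 cells were seeded at 600 cells/well together with NanoLuc luciferase and cell-permeant prosubstrate, preincubated 5 h at 37 C/5% CO2, then given compound in DMSO by pintool. Luminescence from viable-cell prosubstrate reduction was read repeatedly over 40 h.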

[17] = qHTS assay to identify small molecule phospholipidosis (PLD) inducers (AID 1259344; active = well fitted curve in the direction sought with a large enough effect; an effect the other way counts as inactive or inconclusive)
Outline: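 After 4 h attachment on collagen I, HepG2 cells were dosed with compound alongside LipidTOX Red, kept 24 h at 37 C, fixed, and imaged for lamellar phospholipid pits.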

[18] = qHTS assay to identify small molecule HDAC inhibitors - cell viability counter screen (AID 1259365)
Outline: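 Wild-type HCT-116 cells were seeded at 1,500 per well, incubated overnight at 37 C, then exposed to compounds in DMSO for 2hr. Viability was read by CellTiter-Glo luminescence after 30min at room temperature.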

[19] = A CellTox Green Cytotoxicity Assay to monitor cytotoxicity in HepG2 cells - 0 hour (AID 1224882); note: nearly all actives have a fitted effect of over 35% in size
Outline: as §1

Measured: Potency

Sequence of Estrogen receptor (Homo sapiens) (P03372 whole entry, looked up): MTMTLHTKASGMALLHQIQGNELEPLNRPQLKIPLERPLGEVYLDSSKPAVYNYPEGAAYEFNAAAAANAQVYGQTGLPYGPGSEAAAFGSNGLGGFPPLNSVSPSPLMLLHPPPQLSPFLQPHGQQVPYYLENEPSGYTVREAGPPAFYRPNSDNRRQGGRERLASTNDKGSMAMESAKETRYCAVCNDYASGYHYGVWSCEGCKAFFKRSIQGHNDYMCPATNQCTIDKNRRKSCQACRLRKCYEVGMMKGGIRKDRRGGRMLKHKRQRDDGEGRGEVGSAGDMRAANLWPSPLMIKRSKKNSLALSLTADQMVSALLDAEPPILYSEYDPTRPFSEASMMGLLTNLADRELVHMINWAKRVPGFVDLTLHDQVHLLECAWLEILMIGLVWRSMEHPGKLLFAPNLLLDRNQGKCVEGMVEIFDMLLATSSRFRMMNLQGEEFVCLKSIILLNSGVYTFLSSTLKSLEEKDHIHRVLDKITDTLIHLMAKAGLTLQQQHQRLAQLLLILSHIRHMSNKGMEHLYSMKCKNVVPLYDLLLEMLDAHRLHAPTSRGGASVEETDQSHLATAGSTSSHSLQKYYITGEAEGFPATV
Sequence of Androgen receptor (Homo sapiens) (P10275 whole entry, looked up): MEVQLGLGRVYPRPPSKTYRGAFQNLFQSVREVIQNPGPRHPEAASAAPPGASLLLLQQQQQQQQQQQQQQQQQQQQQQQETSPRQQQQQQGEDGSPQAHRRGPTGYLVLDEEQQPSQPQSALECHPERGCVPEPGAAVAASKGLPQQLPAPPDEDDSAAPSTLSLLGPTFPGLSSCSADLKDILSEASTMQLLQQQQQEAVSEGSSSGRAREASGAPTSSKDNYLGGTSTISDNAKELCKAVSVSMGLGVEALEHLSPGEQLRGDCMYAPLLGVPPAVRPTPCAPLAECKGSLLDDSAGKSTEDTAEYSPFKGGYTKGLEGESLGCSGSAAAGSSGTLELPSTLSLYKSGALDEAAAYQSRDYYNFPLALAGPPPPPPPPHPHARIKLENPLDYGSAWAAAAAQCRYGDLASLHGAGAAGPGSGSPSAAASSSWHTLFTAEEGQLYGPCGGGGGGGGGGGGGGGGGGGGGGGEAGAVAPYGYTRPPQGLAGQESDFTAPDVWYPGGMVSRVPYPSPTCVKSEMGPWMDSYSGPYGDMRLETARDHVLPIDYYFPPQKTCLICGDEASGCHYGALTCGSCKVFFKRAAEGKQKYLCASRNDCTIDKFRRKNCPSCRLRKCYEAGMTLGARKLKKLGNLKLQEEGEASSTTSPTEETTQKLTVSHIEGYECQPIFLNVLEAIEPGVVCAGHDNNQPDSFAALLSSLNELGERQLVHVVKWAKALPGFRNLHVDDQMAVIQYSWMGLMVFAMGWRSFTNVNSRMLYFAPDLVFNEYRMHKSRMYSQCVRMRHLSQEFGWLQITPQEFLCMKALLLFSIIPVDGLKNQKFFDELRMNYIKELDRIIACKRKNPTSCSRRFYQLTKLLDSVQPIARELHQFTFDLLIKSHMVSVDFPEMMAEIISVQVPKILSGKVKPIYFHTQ

CCc1cccc(CC)c1N
inactive: [1] | [2] | [3] | [4] | [5] | [6] | [7] | [8] | [9] | [10] | [11] | [12] | [13] | [14] | [15]

NCCNCCNCCN
inactive: [1] | [2] | [3] | [16] | [4] | [6] | [7] | [8] | [9] | [17] | [12] | [18] | [13] | [14] | [15]

N[C@@H](Cc1cc(I)c(Oc2ccc(O)c(I)c2)c(I)c1)C(=O)O
inactive: [19] | [1] | [3] | [4] | [5] | [6] | [7] | [8] | [9] | [17] | [12] | [13] | [14] | [15]

O=C1CCCCCCCCCCC1
inactive: [1] | [3] | [16] | [4] | [6] | [7] | [8] | [9] | [12] | [18] | [13] | [14] | [15]

Nc1cccc(N)n1
inactive: [19] | [1] | [2] | [3] | [16] | [4] | [5] | [6] | [7] | [8] | [9] | [12] | [13] | [14] | [15]

Brc1ccc(Oc2ccc(Br)cc2)cc1
inactive: [1] | [2] | [3] | [4] | [5] | [6] | [7] | [8] | [9] | [12] | [18] | [13] | [14] | [15]

OB(O)O
inactive: [19] | [1] | [2] | [3] | [4] | [6] | [7] | [8] | [9] | [11] | [17] | [12] | [18] | [13] | [14] | [15]

COCN(COC)c1nc(N(COC)COC)nc(N(COC)COC)n1
inactive: [1] | [2] | [3] | [4] | [6] | [7] | [8] | [9] | [11] | [12] | [18] | [13] | [14] | [15]

O=C(NCC1CCCCN1)c1cc(OCC(F)(F)F)ccc1OCC(F)(F)F (stereo not drawn)
inactive: [1] | [2] | [3] | [16] | [4] | [5] | [6] | [7] | [8] | [9] | [17] | [12] | [13] | [14] | [15]

CC(O)CNCC(C)O (stereo not drawn)
inactive: [1] | [3] | [16] | [4] | [6] | [7] | [8] | [9] | [12] | [18] | [13] | [14] | [15]

O=C(Cl)c1ccc(C(=O)Cl)cc1
inactive: [19] | [1] | [2] | [3] | [16] | [4] | [6] | [7] | [8] | [9] | [12] | [13] | [14] | [15]

O=C1C(N(CO)C(=O)NCO)N(CO)C(=O)N1CO (stereo not drawn)
inactive: [19] | [1] | [2] | [3] | [4] | [5] | [6] | [7] | [8] | [9] | [12] | [18] | [13] | [14] | [15]
